About 83,000 compounds went through this panel and 20% of them were active in at least one assay; those are over-represented in the sample as a whole.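 Each cell line was grown in a 96-well plate and treated with one concentration of compound for 48 hours. Values below 10 were considered active.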 Unmarked numbers belong to inactive results.
Tested on: HL-60(TB) leukemia
Assay: NCI-60 one-dose screen, 48 h (100 = growth as untreated, 0 = no growth, -100 = all killed)
Details: 10 µM unless noted

Row | SMILES | growth
1 | Cc1ccc2cc3c(NC(=O)c4cccnc4)nn(C)c3nc2c1 | 87.8%
2 | Cc1[nH]c(C(=O)Nc2ccc(C(N)=O)cc2OC(C)C)c(Cl)c1Cl | 97.1%
3 | CC(Sc1nc2ccccc2c(=O)n1CCc1ccc(S(N)(=O)=O)cc1)C(=O)Nc1ccc(Cl)cc1 (stereo unspecified) | 86.2%
4 | COc1cc(NC(=O)c2cccc(-c3cc(=O)c4c(OC)c(OC)c(OC)cc4o3)c2)cc(OC)c1OC | 36%
5 | Cc1cc(CSc2ccccc2C(=O)N2CC=C(c3ccccc3)CC2)on1 | 87.7%
6 | C=CCCC1(C)NC(=O)NC1=O (stereo unspecified) | 97.7%
7 | CCOC(=O)c1ccc(NC(C)=O)o1 | 80.6%
8 | COC(=O)[C@@]12CC=C(C)[C@]3(C[C@H](c4ccoc4)OC3=O)[C@H]1C=C[C@@H](O)[C@@]2(O)C(=O)OC | 107%
9 | C#Cc1cccc(Nc2ncnc3cc4c(cc23)OCCOCCOCCO4)c1 | 88.1%
10 | CC(C)CCNCC(C)(C)O | 99.3%
11 | COc1cccc(-c2nn(C(C)(C)C)cc2-c2ccnc(NCCCNS(=O)(=O)c3ccc(C)cc3)c2)c1 | 105%
12 | CCOC(=O)C1OC1(c1ccccc1)c1ccccc1 (stereo unspecified) | 89.4%
13 | S=c1[nH]c(=S)c2c(-c3ccccc3)c(-c3ccccc3)oc2[nH]1 | 94.9%
14 | Oc1ccc(/C=C/c2ccc(O)cc2)cc1 | 43.6%
15 | O=c1[nH]c(-c2ccccc2)nc(CN2CCCCC2)c1O | 84.4%
16 | CCc1ccccc1-n1c(N)c(C#N)c(-c2ccc(Cl)cc2)c(C#N)c1=O | 117%

Source: PubChem BioAssay (NCI)
